Experimental data from PubChem BioAssay.
Calls of active or inactive are those of the source. Unless noted, no rule for the calls is given here.

How the values were obtained:
[1] = tested on: XIP peptide (Xip251-270) binding; assay: small-molecule binders of XIP peptide, primary screen, biochemical, small-molecule microarray, fluorescence 635/667 nm, 0.1 µg/mL protein (AID 1182); conditions: fluorescent protein binding, 635 nm, higher = more signal, called active from +8 up or from −8 down
[2] = tested on: XIP peptide (Xip251-270); assay: small-molecule binders of XIP peptide, primary screen, biochemical, small-molecule microarray, fluorescence 635/667 nm, 0.5 µg/mL protein (AID 1183); conditions: small-molecule microarray binding, fluorescence 635 nm; higher = more signal
[3] = Plasmodium falciparum growth inhibition, primary screen, strain 3D7, DAPI fluorescence, 100 nL (AID 1184);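 also: parasites grown inside human red blood cells in medium with human serum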; conditions: P. falciparum 3D7 growth, 3 d, higher = more signal
[4] = target: Homeobox protein Hox-A13 (Mus musculus) (UniProt Q62424); assay: inhibitors of HoxA13-DNA binding, primary screen, biochemical, fluorescence polarization, labeled oligonucleotide (AID 1185); conditions: 15 min, higher = more signal, called active from +8 up or from −8 down
[5] = inhibitors of hydroxyurea-induced Chk1 phosphorylation, primary screen, imaging, HeLa, phospho-Chk1 antibody, percent positive cells (AID 1186); conditions: hydroxyurea-induced phospho-Chk1 immunofluorescence imaging, higher = more signal
[6] = inhibitors of hydroxyurea-induced Chk1 phosphorylation, primary screen, imaging, HeLa, phospho-Chk1 nuclear intensity (AID 1187); conditions: hydroxyurea-induced phospho-Chk1 immunofluorescence imaging, higher = more signal

Sequence of Homeobox protein Hox-A13 (Mus musculus) (Q62424 whole entry, looked up): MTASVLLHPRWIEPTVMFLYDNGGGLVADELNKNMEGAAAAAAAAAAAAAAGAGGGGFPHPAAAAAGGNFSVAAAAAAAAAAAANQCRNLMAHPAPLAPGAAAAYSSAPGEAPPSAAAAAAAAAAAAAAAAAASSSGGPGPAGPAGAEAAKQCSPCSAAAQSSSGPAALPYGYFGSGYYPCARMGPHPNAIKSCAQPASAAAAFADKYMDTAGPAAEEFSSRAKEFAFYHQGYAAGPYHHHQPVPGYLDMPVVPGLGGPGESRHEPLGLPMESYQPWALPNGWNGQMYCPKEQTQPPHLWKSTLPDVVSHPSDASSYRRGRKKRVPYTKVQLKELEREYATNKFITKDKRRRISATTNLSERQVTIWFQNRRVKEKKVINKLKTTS

SMILES	composite z-score [1]	composite z-score [2]	z-score [3]	z-score [4]	z-score [5]	z-score [6]
C=CCN1Cc2ccccc2[C@@H]2OC(c3ccc(OCCCO)cc3)=N[C@]2(CC=C)C1=O	0.887 (inactive)	0.794	-2.08	-1.62 (inactive)	-0.675 (inactive)	-1.39 (inactive)
C=CCC(OC(C)=O)[C@@H]1[C@@H](N(Cc2cccc3ccccc23)C(=O)Cc2ccc(F)cc2)c2cc(OCCCO)ccc2N1C(=O)c1ccc2ccccc2c1 (stereo partly drawn)	-1.12 (inactive)	-0.277	-1.85	-1.39 (inactive)	-0.457 (inactive)	-0.395 (inactive)
CC1=C2[C@@H](CCc3ccccc3)OB(O)C[C@@H]2[C@@H]2C(=O)N(Cc3ccccc3)C(=O)[C@@H]2C1	0.291 (inactive)	0.629	1.62	-7.81 (inactive)	0.235 (inactive)	0.264 (inactive)
Cc1ccccc1C(O)C1C=CC2C(=O)NC(=O)C2N1Nc1ccccn1 (stereo not drawn)	0.132 (inactive)	0.11	-0.461	-1.11 (inactive)	-0.0651 (inactive)	-0.681 (inactive)
COc1cc(NN2C(C(O)c3ccc(N(C)C)cc3)C=CC3C(=O)N(c4ccccc4)C(=O)C32)cc(OC)c1OC (stereo not drawn)	0.596 (inactive)	0.0721	-0.289	-4.2 (inactive)	0.111 (inactive)	-0.0651 (inactive)
O=C1C2C=CC(C(O)c3ccco3)N(Nc3ccccc3F)C2C(=O)N1c1ccccc1 (stereo not drawn)	0.36 (inactive)	-0.139	1.09	-1.61 (inactive)	0.456 (inactive)	0.257 (inactive)
COc1cc(C(O)C2C=CC3C(=O)N(C)C(=O)C3N2Nc2ccccc2)cc(OC)c1OC (stereo not drawn)	1.13 (inactive)	-0.0114	-0.164	-3.7 (inactive)	-0.129 (inactive)	-0.0016 (inactive)
C=CCNC(=O)[C@H]1[C@@H]2C(=O)O[C@@H](c3ccccc3)[C@@H](c3ccccc3)N2[C@@H](c2ccccc2OCCO)[C@]12C(=O)N(C(=O)OCCOC)c1ccc(C#CC3(O)CCCCCC3)cc12	0.892 (inactive)	0.712	-2.15	-0.807 (inactive)	-0.485 (inactive)	-0.428 (inactive)
C#CCN(Cc1ccccc1Br)[C@H](/C=C/c1ccccc1)[C@@H](O)Cc1ccccc1	-0.368 (inactive)	-0.115	-0.717	-0.384 (inactive)	-0.162 (inactive)	0.103 (inactive)
N[C@@H](Cc1ccccc1)C(=O)NCc1cn(Cc2ccccc2)nn1	-0.221 (inactive)	-0.984	-0.581	-0.368 (inactive)	-0.167 (inactive)	0.0852 (inactive)
CCCCC(CC)C(O)C1C=CC2C(=O)N(c3ccccc3)C(=O)C2N1Nc1ccc(C#N)cc1 (stereo not drawn)	0.742 (inactive)	0.784	0.128	-1.83 (inactive)	-0.185 (inactive)	-0.153 (inactive)
C=C[C@H](C)[C@H](OC(=O)Nc1ccc(SC)cc1)c1ccc(OCCO)cc1	2.81 (inactive)	0.232	-0.563	-5.1 (inactive)	-1.34 (inactive)	-0.511 (inactive)
CN1C(=O)C2C=CC(C(O)c3cccn3C)N(Nc3ccc([N+](=O)[O-])cc3[N+](=O)[O-])C2C1=O (stereo not drawn)	-0.438 (inactive)	-0.564	0.69	-5.85 (inactive)	0.769 (inactive)	0.127 (inactive)
CC[C@@H]1O[Si](C(C)C)(C(C)C)c2c1cc(-c1cc(C)c(OC)c(C)c1)nc2-c1ccc(Oc2ccccc2)cc1	-0.162 (inactive)	-0.22	0.0977	-1.52 (inactive)	-0.557 (inactive)	-0.461 (inactive)
C[C@@H]1NC(=O)[C@@H](Cc2ccccc2)NC(=O)[C@@]23C(=O)N[C@@H](Cc4ccccc4)C2[C@H](C)[C@@]2(C)O[C@H]2C3/C=C/C/C=C\CNC1=O (stereo partly drawn)	-0.274 (inactive)	0.711	-0.132	-6.78 (inactive)	-0.115 (inactive)	-0.328 (inactive)
CCCCC(CC)C(O)C1C=CC2C(=O)N(c3ccccc3)C(=O)C2N1Nc1ccccc1F (stereo not drawn)	0.634 (inactive)	0.0509	-0.579	-2.25 (inactive)	0.322 (inactive)	0.195 (inactive)
CC1=C2[C@@H](CCc3ccccc3)OB(O)C[C@@H]2[C@@H]2C(=O)N(C)C(=O)[C@@H]2C1	0.796 (inactive)	0.472	0.278	-5.07 (inactive)	0.0183 (inactive)	0.0905 (inactive)
Cc1ccc(S[C@]2(C(=O)NCc3ccccc3)CC(=O)N(C3CCCCC3)[C@@H]2c2ccc(CO)cc2I)cc1	0.2 (inactive)	0.742	-2.17	-2.37 (inactive)	0.355 (inactive)	0.557 (inactive)
